# Screening results: PubChem BioAssay, National Center for Advancing Translational Sciences (NCATS)
# This is a sample that favours compounds with a hit; in the whole collection about 3.8% have one here.
# KCNH2 3.1 inh: blocks the human KCNH2 3.1 channel isoform. U2OS KCNH2 3.1, thallium flux FluxOr; hits give low values. activity change, % (tested at about 1.8 µM). 340,000 tested, 0.95% active. AID 720553;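 active = maximum activity change below -70%; inconclusive = maximum activity change from -70% to -50%; inactive = maximum activity change above -50%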;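 note: thallium influx rate constant from kinetic fluorescence after stimulation buffer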
#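 Channel expression came from 3.1 mutant virus (1.77 x 10^8 /mL) applied to suspended U2OS cells for 4 h. Flux was tracked with FluxOr dye plus Red40 quencher, and kinetic rate constants normalized to controls.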
# KCNH2 WT inh: blocks the wildtype human KCNH2 potassium channel | Q12809 | U2OS, BacMam KCNH2, thallium flux FluxOr; hits give low values | activity change, % at 1.84 µM | 340,000 tested, 0.37% active | AID 720551;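 active = maximum activity change below -70%; inconclusive = maximum activity change between -70% and -50%; inactive = maximum activity change above -50%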
#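 U2OS cells transduced with wild-type KCNH2 virus are loaded with FluxOr dye for 45 min, and thallium flux is measured in kinetic reads before and after stimulation buffer. Rate constants are normalized to DMSO controls.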
# CBFb-RUNX1 inh: blocks binding between human CBF-beta and RUNX1; 230,000 tested, under 10 active; AlphaScreen CBFb-His/RUNX1-biotin binding, biochemical; Potency, µM (doses to about 59.8 µM), actives largely listed as inhibitors
#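 Inhibition was taken as any reduction in AlphaScreen signal from the CBF-beta–RUNX1 pair (His and biotin tags, 30 nM each), measured after compound (15 min) and bead (90 min) incubations at room temperature.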
# MBNL1 CUG block: inhibitors of human MBNL1 binding to CUG repeat RNA; Q9NR56; TR-FRET MBNL1-His/biotin-(CUG)12 binding, 665/545 ratio; Potency, µM (doses to about 57.5 µM), most hits filed as inhibitors; 280,000 tested, 0.036% active; AID 2675; active = well fitted inhibition curve with a large enough effect in the signal ratio, with a control signal flat, not every such curve was filed as active; inconclusive = small, poorly fitted or top-dose-only effect, or effect the other way, or a change in a side signal; inactive = no such curve, though single readings can be large or run the other way; the % refers to the signal ratio
#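 His-tagged MBNL1 binding to biotinylated (CUG)12 RNA was measured by TR-FRET using terbium anti-His antibody (0.055 ng/ul final) and streptavidin-XL665 (5 nM final). Compounds were titrated 92 nM to 58 uM; 60 min at room temperature.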
# PLK1 PBD inh: inhibitors of human PLK1 polo-box domain binding; Plk1 PBD binding of FITC phosphopeptide, fluorescence polarization; AID 720504; 360,000 tested, 2.8% active; P53350; Potency, µM, actives largely listed as inhibitors; note: series mostly up to about 57 µM; nearly all actives have a fitted effect of over 65% in size
# VDR inh: vitamin D3 receptor (human) inhibition; VDR-SRC2-3 peptide fluorescence polarization, 2 h; Potency, µM, hits mostly inhibitors; 400,000 tested, 0.93% active
# Target sequence (P11473 whole entry, looked up): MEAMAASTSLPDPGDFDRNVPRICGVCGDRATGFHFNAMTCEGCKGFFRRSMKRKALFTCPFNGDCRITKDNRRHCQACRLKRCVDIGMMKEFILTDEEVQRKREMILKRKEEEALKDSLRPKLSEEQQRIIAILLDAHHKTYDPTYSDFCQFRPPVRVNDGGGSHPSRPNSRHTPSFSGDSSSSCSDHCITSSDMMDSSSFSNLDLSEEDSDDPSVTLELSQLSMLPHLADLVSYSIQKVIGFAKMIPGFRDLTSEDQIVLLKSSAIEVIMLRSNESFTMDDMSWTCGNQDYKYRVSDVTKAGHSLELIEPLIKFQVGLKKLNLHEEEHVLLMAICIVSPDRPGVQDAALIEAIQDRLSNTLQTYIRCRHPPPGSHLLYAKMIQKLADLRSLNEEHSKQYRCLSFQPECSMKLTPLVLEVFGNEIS
#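 Fluorescence polarization assay measuring small-molecule disruption of VDR binding to the coregulator peptide SRC2-3. Compounds were pin-transferred (23 nl) into the reagent mix and incubated 2 h at room temperature before reading.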
# Numbers stand for hits; n = inactive; u = inconclusive; x = no result shown; ! = not active in a repeat. Unless noted, calls come from the whole dose curve; as a rule, active = well fitted curve in the direction sought with a large enough effect; inconclusive = small, poorly fitted or top-dose-only effect, or another doubt; inactive = no such curve, though single readings can be large; an effect the other way counts as inactive or inconclusive.
SMILES,KCNH2 3.1 inh,KCNH2 WT inh,CBFb-RUNX1 inh,MBNL1 CUG block,PLK1 PBD inh,VDR inh
CCOC(=O)[C@]12Cc3cc(C)ccc3[C@H]1N(Cc1ccccc1)C(=O)c1ccccc12,-72,n,x,x,n,n
CCc1ccc(N2C(=O)NC(=O)/C(=C/c3cccn3CCOc3ccc(C(C)CC)cc3)C2=O)cc1 (stereo unspecified),n,x,n,n,n,n
CN1[C@@H](CC(=O)c2ccccc2)CCC[C@H]1C[C@H](O)c1ccccc1,n,n,n,n,n,n
COc1ccc(C#Cc2ccc3c(c2)O[C@H](CN(C)C(C)=O)[C@H](C)CN([C@@H](C)CO)S3(=O)=O)cc1,n,n,x,x,23.8µM,x
CCC(CC)c1nnc(NC(=O)CC(C)c2ccccc2)s1 (stereo unspecified),-72,n,x,n,u,n
Cc1c(Cc2ccccc2)c(=O)oc2cc(OCc3ccc(C(=O)O)cc3)ccc12,n,n,n,n,21.2µM,n
CC(C)=CCCC(C)C1CC[C@@]2(C)C3=C(CC[C@@]12C)C1(C)CCC(O)C(C)(C)C1CC3 (stereo partly specified),x,x,x,x,x,35.5µM
CCCCCCNc1nc(OC)nc(N2CC3CC(C2)c2cccc(=O)n2C3)n1 (stereo unspecified),n,n,n,x,n,n
OCC(Br)(Br)Br,x,x,n,x,x,n
CN1C(=O)C(=Cc2c(OCc3cnc(Cl)s3)ccc3ccccc23)C(=O)N(C)C1=O,n,n,n,n,4.7µM,u
Cc1cc(OCC(=O)NCc2cccnc2)c2c3c(c(=O)oc2c1)CCCC3,n,n,x,n,n,n
Cc1cccc(N2C(=O)NC(=O)/C(=C/c3ccc(-c4ccc(C(=O)O)c(Cl)c4)o3)C2=O)c1,x,x,n,n,x,x
O=C1NC(=O)C(=Cc2ccc(Oc3ccc([N+](=O)[O-])cc3)cc2)C(=O)N1,n,n,n,u,3µM,32µM
COc1ccccc1-n1c(O)c(/C=N/NC(=S)Nc2ccccc2)c(=O)[nH]c1=S,-93,n,u,u,n,u
Cc1ccc(S(=O)(=O)N2CCC(=O)N(CCOC(=O)Nc3cccc(Cl)c3)CC2)cc1,n,n,n,n,n,n
C[C@H]1CO1,x,x,n,x,x,n
C/C(=C(/CCOC(=O)C(C)C)SS/C(CCOC(=O)C(C)C)=C(\C)N(C=O)Cc1cnc(C)nc1N)N(C=O)Cc1cnc(C)nc1N,x,x,x,x,x,15.8µM
COc1ccc(-n2c(/C=C/c3ccc(O)cc3)nc3ccccc3c2=O)cc1,n,-92.5,x,u,n,n
O=C1NCN(c2ccccc2)C12CCN(CCCOc1ccc(F)cc1)CC2,x,x,n,x,x,n
CC(=O)OC1CC(OC(C)=O)[C@]2(C)C(CC(OC(C)=O)[C@]3(C)C2CC[C@@]2(C)C(c4ccoc4)C(=O)C4O[C@]432)C1(C)C (stereo partly specified),x,x,n,x,x,n
O=P(c1ccccc1)(c1ccccc1)N1CC2(CC2)CC(O)(c2ccccc2)C1 (stereo unspecified),x,x,n,x,x,x
O=C(Nc1ccccc1)c1c(O)[nH]c(=S)[nH]c1=O,n,n,x,x,n,n
O=C(CCCN1CCC2(CC1)C(=O)NCN2c1ccccc1)c1ccc(F)cc1,-81,n,n,n,n,n
CN1CCCCC1Cn1cc(C(=O)c2cc([N+](=O)[O-])ccc2I)c2ccccc21 (stereo unspecified),x,x,n,x,x,n
O=C(CN1CCCCC1)NCC(=O)Nc1ccc(Br)cc1C(=O)c1ccccc1,-77.9,n,n,n,n,n
SMILES,KCNH2 3.1 inh,KCNH2 WT inh,CBFb-RUNX1 inh,MBNL1 CUG block,PLK1 PBD inh,VDR inh
Cc1cc(/C=C2\C(=O)NC(=O)N(c3ccc(Br)cc3)C2=O)c(C)n1-c1cc(C(=O)O)cc(C(=O)O)c1,n,n,x,n,12µM,u
O=C1NC(=O)C(=Cc2ccc3ccccc3c2)C(=O)N1,n,n,n,n,4.2µM,u
CN(N=O)c1ccc(O)c(O)c1,x,x,x,x,x,35.5µM
Cn1cccc1/C=C1\C(=O)NC(=O)N(Cc2ccccc2Cl)C1=O,x,n,n,n,u,n
c1ccc2c(c1)CCNC2,x,x,n,x,x,x
CCCCC/C=C\C/C=C\C/C=C\C/C=C\CCCC(=O)O,x,x,n,x,x,7.9µM!
COc1ccc(CN(CCc2c[nH]c3ccccc23)Cc2ccc(OC)cc2)cc1,-106,n,x,x,n,n
C[C@]12CC[C@@H](O)CC1CCC1C2CC[C@]2(C)C(=O)CC[C@@H]12 (stereo partly specified),x,x,n,x,x,x
CCN(CC)c1ccc(/C=C2\C(=O)NC(=O)N(CC3CCCO3)C2=O)cc1 (stereo unspecified),n,n,n,n,u,n
O=c1[nH]cc(N(CCCl)CCCl)c(=O)[nH]1,x,x,x,x,x,18µM
O=C(COc1ccccc1/C=C1/NC(=O)NC1=O)Nc1ccccc1,n,n,n,n,3.4µM,u
CCOC(=O)c1ccc(N2C(=O)CC(N3CC=C(c4ccc(F)cc4)CC3)C2=O)cc1 (stereo unspecified),n,n,n,n,n,n
Cc1ccc(N2C(=O)NC(=O)/C(=C\c3ccc(N4CCOCC4)cc3)C2=O)cc1,n,n,n,x,5.97µM,u
CC[C@H](C)[C@H](NC(=O)[C@H](CCCN=C(N)N)NC(=O)[C@H](CCCN=C(N)N)NC(=O)[C@H](CC(C)C)NC(=O)[C@H](Cc1ccccc1)NC(=O)CNC(=O)CNC(=O)[C@@H](N)Cc1ccc(O)cc1)C(=O)O,x,x,n,x,x,n
CCc1ccc(N2C(=O)NC(=O)/C(=C/c3cccn3CCOc3ccc(C)cc3)C2=O)cc1,n,n,n,n,n,n
CC(C)(C)C(O)C(Cc1ccc(Cl)cc1Cl)n1cncn1 (stereo unspecified),x,x,n,x,x,n
COCCCNC(=O)Cn1cc(/C=C2\C(=O)NC(=O)N(c3ccccc3F)C2=O)c2ccccc21,n,n,x,n,u,u
CC(=O)OC1CC2C(C)(C)C(O)C=C[C@@]2(C)C2CC[C@]3(C)C(=CC(=O)OC3c3ccoc3)[C@]12C (stereo partly specified),x,x,n,x,x,25.1µM
O=Nc1c(-c2ccccc2)n(O)[n+]([O-])c1-c1ccccc1,n,n,x,x,u,x
Cc1ccc(-n2c(-c3nn(C)c(C)c3Cl)n[nH]c2=S)cc1,n,n,n,n,29.9µM,n
CC(C)CCCC1(C)C=Cc2c(O)c3c(c(CCC(C)C)c2O1)OC12C(CC4CC1C(C)(C)OC2(CCC(C)C(=O)O)C4O)C3=O (stereo unspecified),x,x,n,x,x,n
CC(C)=CCCC1(C)C=Cc2c(O)c3c(c(CC=C(C)C)c2O1)OC12C(=CC4CC1C(C)(C)OC2(C/C=C(/C)C(=O)O)C4O)C3=O (stereo unspecified),x,x,x,x,x,2.82µM
Cc1cc(C)cc(OCCOc2cccc(C=C3C(=O)NC(=O)NC3=O)c2)c1,n,n,x,n,6µM,u
O=c1cc(-c2ccc(O)cc2)oc2c([C@H]3O[C@@H](CO)[C@@H](O)[C@@H](O)[C@@H]3O)c(O)cc(O)c12,x,x,n,x,x,n
CC(C)N(Cc1ccccc1)C(=O)CCS(=O)(=O)c1ccc2c(c1)oc(=O)n2C,n,n,x,n,17µM,n
SMILES,KCNH2 3.1 inh,KCNH2 WT inh,CBFb-RUNX1 inh,MBNL1 CUG block,PLK1 PBD inh,VDR inh
CC#C[C@]1(O)CC[C@H]2C3C=C(C)C4=CC(=O)C=C[C@]4(C)[C@H]3[C@@H](O)C[C@@]21C (stereo partly specified),x,x,n,x,x,n
CCOP(=S)(OCC)Oc1ccc(Cl)cc1Cl,x,x,u,x,x,50.1µM
O=C(O)c1cc[c]([Hg][Cl])cc1,n,n,n,x,0.24µM,10µM
CC/C(=N\Nc1ccccc1)c1c(O)n(C)c(=O)n(C)c1=O,n,n,n,n,n,n
NC(=O)c1ccc(OCCC(O)N2CC=C(c3ccc(F)cc3)CC2)cc1 (stereo unspecified),-73,n,x,x,n,n
CNC(=S)S,x,x,n,x,x,u
CCN1CCN(CC(=O)c2c(C)n(Cc3ccccc3)c3ccc(OC)cc23)CC1,n,n,n,n,21µM,u
